In PubChem BioAssay (NCATS):
Records with an inconclusive call do not appear. Activity calls are given as the source filed them. Calls come from the whole dose curve; as a rule, active = well fitted curve in the direction sought with a large enough effect; inconclusive = small, poorly fitted or top-dose-only effect, or another doubt; inactive = no such curve, though single readings can be large; an effect the other way counts as inactive or inconclusive.

Columns and labels:
[1] = Quantitative High-Throughput drug screen in 47 multiple myeloma cell lines against the NCATS MIPE library collection: KMS12PE_JCRB cell viability assay (AID 1918972); note: nearly all actives have a fitted effect of over 30% in size
Procedure, shortened: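 Viability readout: CellTiter-Glo luminescence following 5 min room-temperature incubation with reagent. Prior exposure: 48 h, 37C, humidified 5% CO2, 500 cells per well.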

[2] = Quantitative High-Throughput drug screen in 47 multiple myeloma cell lines against the NCATS MIPE library collection: KMS20_JCRB cell viability assay (AID 1918973); note: nearly all actives have a fitted effect of over 45% in size
Procedure, shortened: (§1)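 Primary qHTS used for cherry-picking: cells at 500/well, library compounds for 48 h (37C, 5% CO2), luminescent ATP assay.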

[3] = Quantitative High-Throughput drug screen in 47 multiple myeloma cell lines against the NCATS MIPE library collection: KMS21BM_JCRB cell viability assay (AID 1918974); settings: ATP luminescence, 48 h; viability: at 45.8 µM (top of the series) unless noted
Procedure, shortened: as §1

[4] = Quantitative High-Throughput drug screen in 47 multiple myeloma cell lines against the NCATS MIPE library collection: KMS26_JCRB cell viability assay (AID 1918975); note: nearly all actives have a fitted effect of over 45% in size
Procedure, shortened: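 Myeloma cell lines, 500 cells per well, exposed to MIPE 4.0 library compounds for 48 h at 37C, 5% CO2. Viability from ATP by CellTiter-Glo luminescence; normalised to DMSO (100%) and media-only (0%) wells.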

[5] = Quantitative High-Throughput drug screen in 47 multiple myeloma cell lines against the NCATS MIPE library collection: MOLP8_DSMZ cell viability assay (AID 1918977); note: nearly all actives have a fitted effect of over 45% in size
Procedure, shortened: (§2)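 Cells were exposed to library compounds for 48 hours, after which ATP was measured by CellTiter-Glo. Signal was taken as median relative luminescence units.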

[6] = Quantitative High-Throughput drug screen in 47 multiple myeloma cell lines against the NCATS MIPE library collection: NCIH929_DSMZ cell viability assay (AID 1918978); note: nearly all actives have a fitted effect of over 35% in size
Procedure, shortened: as §2

[7] = Quantitative High-Throughput drug screen in 47 multiple myeloma cell lines against the NCATS MIPE library collection: OCIMY1_PLB cell viability assay (AID 1918979); note: nearly all actives have a fitted effect of over 35% in size
Procedure, shortened: as §2

[8] = Quantitative High-Throughput drug screen in 47 multiple myeloma cell lines against the NCATS MIPE library collection: MM1S_ATCC cell viability assay (AID 1918980); note: nearly all actives have a fitted effect of over 45% in size
Procedure, shortened: as §2

[9] = Quantitative High-Throughput drug screen in 47 multiple myeloma cell lines against the NCATS MIPE library collection: MM1R_ATCC cell viability assay (AID 1918981); note: nearly all actives have a fitted effect of over 35% in size
Procedure, shortened: as §2

[10] = Quantitative High-Throughput drug screen in 47 multiple myeloma cell lines against the NCATS MIPE library collection: MMM1_PLB cell viability assay (AID 1918976); note: nearly all actives have a fitted effect of over 35% in size
Procedure, shortened: as §2

Measured: Potency
Potency is the fitted concentration of half-maximal effect.

COC(=O)c1ccc2c(C(=Nc3ccc(N(C)C(=O)CN4CCN(C)CC4)cc3)c3ccccc3)c(O)[nH]c2c1
active: [1] 526 nM | [2] 2640 nM | [3] 52.6 nM | [4] 2640 nM | [5] 9350 nM | [6] 5900 nM | [7] 10500 nM | [8] 1180 nM | [9] 14800 nM

Cc1ccc(C(=O)Nc2cccc(C(F)(F)F)c2)cc1-c1ccc2nc(NCCN3CCOCC3)ncc2c1
active: [1] 2640 nM | [2] 1660 nM | [3] 1660 nM | [10] 14800 nM | [5] 3320 nM | [6] 5260 nM | [7] 18700 nM | [8] 16600 nM | [9] 14800 nM

Nc1ncnc2c1c(-c1cnc3[nH]ccc3c1)nn2C1CCCC1
active: [1] 935 nM | [2] 83.3 nM | [3] 1050 nM | [4] 10500 nM | [10] 187 nM | [5] 105 nM | [6] 235 nM | [7] 1870 nM | [8] 2960 nM | [9] 2090 nM

CC[C@@H]1C(=O)N(C)c2cnc(Nc3ccc(C(=O)NC4CCC(N5CCN(CC6CC6)CC5)CC4)cc3OC)nc2N1C(C)C (stereo partly specified)
active: [1] 2960 nM | [2] 4180 nM | [3] 935 nM | [4] 5260 nM | [10] 7430 nM | [5] 3720 nM | [6] 1320 nM | [7] 264 nM | [8] 1320 nM

CN1CC[C@@H](c2c(O)cc(O)c3c(=O)cc(-c4ccccc4Cl)oc23)[C@@H](O)C1
active: [1] 132 nM | [2] 83.3 nM | [3] 29.6 nM | [4] 105 nM | [10] 187 nM | [5] 52.6 nM | [6] 74.3 nM | [8] 93.5 nM | [9] 105 nM

CCC1=C[C@@H]2CN(C1)Cc1c([nH]c3ccccc13)[C@@](C(=O)OC)(c1cc3c(cc1OC)N(C)[C@@H]1[C@@](O)(C(=O)OC)[C@H](OC(C)=O)[C@]4(CC)C=CCN5CC[C@]31[C@@H]54)C2
active: [1] 9.3 nM | [2] 23.5 nM | [3] 33.2 nM | [4] 2960 nM | [10] 1870 nM | [5] 33.2 nM | [6] 2090 nM | [7] 2090 nM | [8] 372 nM | [9] 187 nM

CC[C@H]1CN2CCc3cc(OC)c(OC)cc3[C@H]2C[C@@H]1C[C@@H]1NCCc2cc(OC)c(OC)cc21
active: [1] 132 nM | [2] 590 nM | [3] 264 nM | [4] 187 nM | [10] 264 nM | [5] 105 nM | [6] 469 nM | [8] 83.3 nM | [9] 187 nM

O=C(NC1CCNCC1)c1[nH]ncc1NC(=O)c1c(Cl)cccc1Cl
active: [1] 935 nM | [2] 469 nM | [3] 118 nM | [4] 187 nM | [10] 418 nM | [5] 148 nM | [6] 418 nM | [7] 2640 nM | [8] 105 nM | [9] 296 nM

OCCCNc1cc(-c2ccnc(Nc3cccc(Cl)c3)n2)ccn1
active: [1] 93.5 nM | [2] 41.8 nM | [3] 37.2 nM | [4] 132 nM | [10] 166 nM | [6] 29.6 nM | [7] 235 nM | [8] 118 nM | [9] 93.5 nM

Cn1cc(-c2[nH]c3cc(NC(=O)[C@H](N)C4CCCCC4)cc4c3c2C=NNC4=O)cn1
active: [1] 1180 nM | [2] 935 nM | [3] 166 nM | [4] 8330 nM | [5] 526 nM | [6] 1320 nM | [8] 1180 nM | [9] 1050 nM

Cc1[nH]nc2ccc(-c3cncc(OC[C@@H](N)Cc4ccccc4)c3)cc12
active: [1] 833 nM | [2] 1180 nM | [3] 935 nM | [4] 2640 nM | [10] 2960 nM | [5] 526 nM | [6] 1480 nM | [9] 1320 nM

Cc1ccc(C(=O)Nc2ccc(CN3CCN(C)CC3)c(C(F)(F)F)c2)cc1C#Cc1cnc2cccnn12
active: [1] 833 nM | [2] 833 nM | [3] 662 nM | [4] 6620 nM | [10] 7430 nM | [5] 833 nM | [6] 935 nM | [7] 14800 nM | [8] 4690 nM | [9] 3320 nM

Cn1cncc1[C@@](N)(c1ccc(Cl)cc1)c1ccc2c(c1)c(-c1cccc(Cl)c1)cc(=O)n2C
active: [1] 3320 nM | [2] 11800 nM | [3] 16600 nM | [10] 14800 nM | [5] 7430 nM | [6] 5260 nM | [9] 23500 nM

COc1ccc(F)c(F)c1C(=O)c1cnc(NC2CCN(S(C)(=O)=O)CC2)nc1N
active: [1] 1870 nM | [2] 2090 nM | [3] 296 nM | [10] 2640 nM | [5] 1320 nM | [6] 1870 nM | [7] 3720 nM | [8] 1660 nM | [9] 2090 nM

CC(C)c1nn(-c2c(Cl)cccc2Cl)c2nc(Cc3ccc(OCCO)cc3)[nH]c(=O)c12
inactive: [1] | [3]
active: [2] 166 nM | [10] 148 nM | [5] 132 nM | [6] 105 nM | [8] 41.8 nM | [9] 41.8 nM

COc1cc2c(cc1-c1c(C)noc1C)ncc1[nH]c(=O)n([C@H](C)c3ccccn3)c12
active: [1] 833 nM | [2] 8330 nM | [3] 743 nM | [4] 26.4 nM | [10] 7430 nM | [5] 296 nM | [6] 3320 nM | [8] 2640 nM

CC(=O)c1c(C)c2cnc(Nc3ccc(N4CCNCC4)cn3)nc2n(C2CCCC2)c1=O
active: [1] 23500 nM | [2] 7430 nM | [3] 14800 nM | [4] 18700 nM | [5] 18700 nM | [6] 20900 nM | [8] 20900 nM | [9] 14800 nM

O=C(c1ccc(Nc2nccc(-c3cc4ccccc4s3)n2)cc1)N1CCC(N2CCCC2)CC1
active: [1] 1870 nM | [2] 1320 nM | [3] 5260 nM | [4] 16600 nM | [10] 20900 nM | [5] 13200 nM | [6] 5900 nM | [7] 20900 nM | [8] 20900 nM

CC(C)c1ccc(Cn2ccc3c4c(N)nc(NC5CC5)nc4ccc32)cc1
active: [1] 833 nM | [2] 3720 nM | [3] 1320 nM | [4] 10500 nM | [10] 16600 nM | [5] 13200 nM | [6] 13200 nM

CC(C)[C@H](C(=O)Nc1ccc(C(=O)NO)cc1)c1ccccc1
active: [1] 526 nM | [2] 833 nM | [3] 105 nM | [4] 3320 nM | [5] 526 nM | [6] 526 nM | [8] 662 nM | [9] 526 nM

Nc1ccccc1NC(=O)c1ccc(CNC(=O)OCc2cccnc2)cc1
active: [1] 743 nM | [2] 526 nM | [3] 469 nM | [4] 4690 nM | [10] 4690 nM | [5] 1480 nM | [6] 1320 nM | [7] 4690 nM | [8] 935 nM | [9] 833 nM

CNC(=O)c1nn(C)c2c1C(C)(C)Cc1cnc(Nc3ccc(N4CCN(C)CC4)cc3)nc1-2
active: [1] 1050 nM | [2] 2960 nM | [3] 132 nM | [4] 13200 nM | [5] 1870 nM | [6] 2640 nM | [7] 5260 nM | [8] 1660 nM | [9] 3320 nM

CC(=O)Nc1nc(C)c(-c2ccc(Cl)c(S(=O)(=O)NCCO)c2)s1
active: [1] 5260 nM | [2] 1180 nM | [3] 1660 nM | [4] 7430 nM | [10] 5900 nM | [5] 9350 nM | [6] 833 nM | [7] 11800 nM | [8] 1480 nM | [9] 7430 nM

CNC(=O)c1ccccc1Nc1nc(Nc2ccc(N3CCOCC3)cc2OC)ncc1Cl
active: [1] 1050 nM | [2] 2350 nM | [3] 209 nM | [10] 526 nM | [5] 14800 nM | [6] 166 nM | [8] 662 nM | [9] 833 nM

Cc1ccc(C(N)=O)cc1Nc1nccc(-c2cn(C(C)C)c3cnccc23)n1
active: [1] 5900 nM | [2] 4180 nM | [3] 935 nM | [4] 10500 nM | [5] 4690 nM | [6] 2960 nM | [8] 7430 nM | [9] 8330 nM

CNC(=O)c1cc(Oc2ccc(NC(=O)Nc3cc(C(C)(C)C)nn3-c3ccc4ncccc4c3)c(F)c2)ccn1
active: [1] 16600 nM | [2] 5900 nM | [3] 4180 nM | [4] 9350 nM | [10] 14800 nM | [5] 4180 nM | [6] 4690 nM | [7] 16600 nM | [8] 11800 nM | [9] 7430 nM

COc1ccc(OC)c(-c2nnc3ccc(-c4ccc(OC)c(O[C@@H]5CCOC5)c4)nn23)c1
active: [1] 7430 nM | [2] 5260 nM | [3] 7430 nM | [4] 20900 nM | [10] 11800 nM | [5] 9350 nM | [6] 9350 nM | [7] 20900 nM | [9] 8330 nM

Nc1ccccc1NC(=O)c1ccc(CNc2nccc(-c3cccnc3)n2)cc1
active: [1] 469 nM | [2] 743 nM | [3] 662 nM | [4] 1320 nM | [5] 1180 nM | [6] 1180 nM | [7] 3320 nM | [8] 935 nM
